# Assay results as given in PubChem BioAssay AID1508622 (National Center for Advancing Translational Sciences (NCATS), 2021).
# Activity calls are given as the source filed them. Calls come from the whole dose curve; as a rule, active = well fitted activation curve with a large enough effect; inconclusive = small, poorly fitted or top-dose-only effect; inactive = no such curve, though single readings can be large or run the other way.
# Experiment: Confirmatory qHTS for Identification of Small Molecule Activators of Huntingtin-Antisense Promoter Activity
# Details: HEK293 HTT-AS promoter firefly luciferase reporter, 24 h; series mostly up to 57.5 µM; activity change, positive = activation: at the top concentration
# Method in brief: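 2,500 luciferase reporter HEK293 cells/well; 24 h culture; cpds up to 57.5 uM final, PTC124 50 uM ctrl; 24 h, 37C; Dual-Glo FLuc reagent, 10 min RT; lum. Norm.: vehicle 0%, zero RLU -100%.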
# Potency is the fitted concentration of half-maximal effect.
Structure (SMILES),"activity change, positive = activation",Potency
Cc1cccc(NS(=O)(=O)c2ccc3c(c2)CCN3C(=O)C2CCC2)c1,-85.2% (inactive),
Cc1ccc(C)c(OCCCC(C)(C)C(=O)O)c1,8.19% (inactive),
Cc1cccc(N2CCN(C(=O)c3cccc(-n4c(C)nc5cccnc54)c3)CC2)c1C,-54.2% (inactive),
CCc1nnc(NC(=O)c2nc(S(=O)(=O)Cc3cccc(C)c3)ncc2Cl)s1,-94.3% (inactive),
CCOc1ccccc1NC(=O)c1ccc(F)c(S(=O)(=O)N2CCN(c3ccc(F)cc3)CC2)c1,-32.4% (inactive),
CC1CCN(C(=O)CSc2nnc(NC(=O)Nc3ccccc3)s2)CC1,-27% (inactive),
CC(C)c1ccc(NC(=O)c2ccc(F)c(S(=O)(=O)N3CCCCCC3)c2)cc1,-29.2% (inactive),
Cc1cccc(C2C=C(c3ccc(F)cc3)Nc3nc4ccccc4n32)c1 (centres undefined),,1.07 µM (active)
Cc1cccc(-n2nc(C)c(C(=O)N3CCN(c4ccccc4)CC3)c2-n2cccc2)c1,-44.8% (inactive),
O=C(c1cccs1)N(Cc1cccnc1)c1nc2c(F)cc(F)cc2s1,-58.2% (inactive),
CC(=O)N1CCCc2cc(S(=O)(=O)N3CCN(c4ccc(F)cc4)CC3)ccc21,-29.3% (inactive),
Cc1ccc(CSc2ncc(Cl)c(C(=O)NCCc3ccc(S(N)(=O)=O)cc3)n2)cc1,-39.2% (inactive),
CCCC(=O)Nc1nnc(SCc2cc(=O)c3ccc(C)cc3[nH]2)s1,-93.8% (inactive),
COc1ccc(-c2[nH]c3ccccc3c2SCCNC(=O)c2cc(OC)c(OC)c(OC)c2)cc1,-35% (inactive),
Cc1ccc(NC(=O)c2cc(S(=O)(=O)N3CCc4ccccc43)ccc2F)cc1Cl,-23.8% (inactive),
Cc1ccc(C)c(N2CCN(C(=O)C3CCN(c4nc(-c5ccc(C(C)C)cc5)no4)CC3)CC2)c1,-94.5% (inactive),
COc1cc2ccccc2cc1C(=O)N1CCN(c2nc3ccc(F)cc3s2)CC1,-89.3% (inactive),
COc1ccc(-c2noc(C(C)NC(=O)c3ccco3)n2)cc1 (centres undefined),-28.4% (inactive),
Cc1ccccc1-c1nc(CS(=O)CC(=O)N2CCN(c3cc(Cl)ccc3C)CC2)c(C)o1 (centres undefined),-92.8% (inactive),
CCc1ccc2c(c1)-c1ccccc1S(=O)(=O)N2CC(=O)N1CCCCC1,,9.53 µM (active)

Structure (SMILES),"activity change, positive = activation",Potency
Cc1cccc(CNC(=O)C2CCN(S(=O)(=O)c3ccc4c(c3)CCCN4C(=O)C3CCC3)CC2)c1,-40.3% (inactive),
COc1ccccc1NC(=O)CSc1nnc(NC(=O)Nc2ccc(C)cc2)s1,-76.3% (inactive),
O=C(Cn1c(=O)oc2cc(S(=O)(=O)N3CCCCC3)ccc21)NCc1ccc(F)cc1,-27.8% (inactive),
CCN(CC)c1ccc(NC(=O)c2sc3nc(-c4ccccc4)cn3c2C)cc1,-7.86% (inactive),
COc1ccc(Cn2c(SCc3ccc(C(=O)NC4CCCCC4)cc3)nc3ccncc32)cc1,-30.4% (inactive),
CCc1ccc2c(c1)-c1ccccc1S(=O)(=O)N2CC(=O)N1CCC(C)CC1,,12 µM (active)
CCOc1ccc(-c2nc(CSCC(=O)NCCc3ccc(OCC)c(OCC)c3)c(C)o2)cc1,-49.7% (inactive),
C#C[C@]1(O)CC[C@H]2[C@H]3CCc4cc(OC)ccc4[C@H]3CC[C@@]21C,13.8% (inactive),
Cc1ccc(NC(=O)C2CCCN2S(=O)(=O)c2cccc3nsnc23)cc1Cl (centres undefined),-45.5% (inactive),
COc1ccc(OC)c(CCNC(=O)c2cnn(-c3ccc(C)cc3C)c2C2CCN(C(=O)OC(C)(C)C)CC2)c1,-34% (inactive),
COc1ccc(OC)c(CNS(=O)(=O)c2ccc3[nH]c4c(c3c2)CCCCC4)c1,-83.3% (inactive),
COc1ccc(CNC(=O)c2oc3c(c2C)-c2nn(Cc4ccccc4Cl)cc2CC3)cc1,-26% (inactive),
CC(=O)c1cccc(NS(=O)(=O)c2ccc3[nH]c4c(c3c2)CCCCC4)c1,-89.9% (inactive),
CCN(CC)c1ccc(NC(=O)COCc2cc(-c3ccc4c(c3)OCO4)on2)c(C)c1,-33.1% (inactive),
CC(C)c1ccc(Cc2cnc(NC(=O)c3ccc4c(c3)CC(c3ccccc3)OC4=O)s2)cc1 (centres undefined),-64.6% (inactive),
O=C(c1ccc2c(c1)CCN2S(=O)(=O)c1ccc(Cl)cc1)N1CCN(c2ccc(F)cc2)CC1,-16.4% (inactive),
COc1ccc(-c2nc3cc(NC(=O)Cc4ccc(Cl)cc4)ccc3o2)cc1OC,-40.8% (inactive),
Cc1ccc(C)c(N2CCN(S(=O)(=O)c3ccc(C(=O)N(C)C)s3)CC2)c1,-84.7% (inactive),
COc1ccc(NS(=O)(=O)c2ccc3c(c2)CCN3C(=O)C2CC2)cc1OC,-96.5% (inactive),
